KCNQ2 inh: inhibitors of rat KCNQ2 potassium channel; B-score at 10 µM; actives 1.1% (n = 310,000); CHO-K1 KCNQ2, FluxOR thallium flux, 20 min; hits give low values; O88943;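 active = fluorescence ratio B-score at most minus 3 library SDs, with starting brightness B-score within 2 library SDs, cut at about -5.5 in these data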
KCNQ2 pot: potentiators of rat KCNQ2 potassium channel; CHO-K1 KCNQ2, FluxOR thallium flux fluorescence; hits give high values; B-score at 10 µM; actives 0.54% (n = 310,000);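 active = fluorescence ratio B-score at least 3 SD of library B-scores, with initial fluorescence B-score within 3 of them, cut at about 5.3 in these data; same plate scores as AID 2156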;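 also: B-score of peak minus minimum over baseline fluorescence ratio after K+ and Tl+ stimulus; positive B-score means potentiation of KCNQ2 with more thallium influx and brighter signal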
Kir21 confirm: confirmation of mouse Kir2.1 potassium channel inhibitors | Kir2.1-expressing cells, FluxOR thallium flux fluorescence; hits give low values | shares compounds with KCNQ2 pot | actives 41% (n = 2,300) | Tl flux remaining, % of negative control (hits give low values), % at 10 µM;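 active = Primary-screen hit whose thallium flux fell at least 3 control SD below untreated wells in both duplicates, with normal baseline fluorescence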
HEK293 Tl flux: alters thallium flux in parental HEK293 cells, Kir2.1 counter-screen | shares compounds with KCNQ2 pot | FluxOR thallium flux fluorescence; 0% = unstimulated blank wells | FluxOR signal as % of negative control (100 = no effect), % at 10 µM | actives 19% (n = 2,300);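 active = dye signal at least 3 control SD above or below untreated wells in both duplicates, raw fluorescence within 3, either direction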;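 also: percent is based on the flux ratio of peak minus minimum fluorescence over baseline F0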
CHO-K1 Tl ctr: alters thallium flux in parental CHO-K1 cells, KCNQ2 counter-screen. shares compounds with KCNQ2 pot. FluxOR thallium flux fluorescence; zero = vehicle mean+3SD, 100% = vehicle-minus-blank window. activity increase over 3SD of controls, % at 10 µM. actives 43% (n = 1,200). AID 2282;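 active = signal rise of at least 3 SD above the untreated control mean, in both duplicate wells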;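 also: counter screen of KCNQ2 potentiator hits so any rise reflects channel-independent effects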
KCNQ1 sel pot: tests whether KCNQ2 potentiators also act on human KCNQ1; shares compounds with KCNQ2 pot; CHO KCNQ1 stable, FluxOR thallium flux fluorescence; beyond 3SD, as % of vehicle-control signal; activation over 3SD threshold, % at 10 µM; actives 28% (n = 1,200);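 active = fluorescence ratio rise of at least 3 SD of vehicle wells above their mean, in both replicate wells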
Target sequence (P51787 whole entry, looked up): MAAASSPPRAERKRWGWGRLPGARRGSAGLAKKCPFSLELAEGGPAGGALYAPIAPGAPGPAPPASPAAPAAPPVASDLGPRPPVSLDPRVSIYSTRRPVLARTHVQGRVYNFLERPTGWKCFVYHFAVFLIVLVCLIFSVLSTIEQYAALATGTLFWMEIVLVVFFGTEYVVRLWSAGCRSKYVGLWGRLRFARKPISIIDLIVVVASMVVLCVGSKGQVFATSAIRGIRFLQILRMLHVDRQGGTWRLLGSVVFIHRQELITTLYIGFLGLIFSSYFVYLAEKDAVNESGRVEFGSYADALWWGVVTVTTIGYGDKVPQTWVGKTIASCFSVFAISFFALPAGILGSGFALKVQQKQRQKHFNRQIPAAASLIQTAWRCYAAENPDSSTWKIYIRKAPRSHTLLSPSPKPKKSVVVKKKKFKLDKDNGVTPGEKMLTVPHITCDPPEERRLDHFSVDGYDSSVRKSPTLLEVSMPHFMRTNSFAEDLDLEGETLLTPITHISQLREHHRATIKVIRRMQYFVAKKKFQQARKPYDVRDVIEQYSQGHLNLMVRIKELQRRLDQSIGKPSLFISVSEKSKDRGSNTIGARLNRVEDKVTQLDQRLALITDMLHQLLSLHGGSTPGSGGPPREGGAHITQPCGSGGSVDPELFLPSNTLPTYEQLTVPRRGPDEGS
KCNQ2 pot conf: rat KCNQ2 channel potentiator confirmation. shares compounds with KCNQ2 pot. CHO-KCNQ2 cells, FluxOR thallium flux fluorescence. potentiation, less the hit threshold, % at 10 µM. actives 68% (n = 1,200). AID 2287;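 active = fluorescence ratio rising 3 SD or more over the vehicle control mean in both replicates, plus primary screen hit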;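 also: peak minus minimum thallium fluorescence divided by baseline after K/Tl stimulus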
Kir2-1 sel: tests whether KCNQ2 potentiators also affect mouse Kir2.1 | actives 2% (n = 1,200) | shares compounds with KCNQ2 pot | activity over 3SD threshold, % at 10 µM | AID 2345 | HEK293 Kir2.1, FluxOR thallium flux fluorescence;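 active = fluorescence ratio rise of at least 3 SD above the vehicle-control mean, seen in both replicates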
KCNQ2 W236L pot: KCNQ2 potentiators acting on retigabine-insensitive rat KCNQ2 W236L mutant; shares compounds with KCNQ2 pot; CHO KCNQ2-W236L, automated patch clamp current; current increase over 3SD of negative controls (%), hits give high values, % at 25 µM; actives 10% (n = 940); AID 2558;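 active = current increase at least 3 SD of the untreated controls above them in both duplicate recordings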
Large screens that a line does not name were inactive (follow-up assays come after a bar, where shown). Only some compounds are listed: those with a hit (about 1.6% of all), similar ones and a draw of the others.

CCN1C(=NCCc2ccccn2)N[C@@H](c2cccc(F)c2)C(C(=O)OC)=C1C	none
CN(C)S(=O)(=O)c1cccc(CNCC2COc3ccccc3O2)c1 (configuration not stated)	none (no result: KCNQ2 pot)
COc1ccc(CCC(=O)NCc2cccc(C(F)(F)F)c2)cc1	KCNQ2 pot 6.7 | Kir21 confirm inactive | HEK293 Tl flux inactive | CHO-K1 Tl ctr 24 | KCNQ1 sel pot inactive | KCNQ2 pot conf inactive | Kir2-1 sel inactive | KCNQ2 W236L pot inactive
COc1ccc(Nc2nc(N3CCCCC3)nc3ccccc23)c(OC)c1	none (no result: KCNQ2 pot) | Kir21 confirm inactive | HEK293 Tl flux inactive
Nc1nonc1C(=O)NCCNC(=O)c1cccc(Cl)c1	none
COc1cccc(NC(=O)NC(C)C2CC3CCC2C3)c1 (configuration not stated)	KCNQ2 pot 12 | Kir21 confirm inactive | HEK293 Tl flux inactive | CHO-K1 Tl ctr inactive | KCNQ1 sel pot inactive | KCNQ2 pot conf inactive | Kir2-1 sel inactive | KCNQ2 W236L pot inactive
COc1ccc(/C=C/C(=O)c2ccc(O)cc2)cc1COc1ccc(F)cc1	none (no result: KCNQ2 pot)
CCN(CC)CC(=O)Nc1ccc(C)cc1C(=O)c1ccccc1	none (no result: KCNQ2 pot)
CCCC(Oc1ccc(Br)cc1)c1nc2c3cc(OC)c(OC)cc3nc(=S)n2[nH]1 (configuration not stated)	none (no result: KCNQ2 pot)
Cc1ccc(-n2c(=S)[nH]c3sc4c(c3c2=O)CCc2ccccc2-4)cc1	none (no result: KCNQ2 pot)
NC(=NC(=O)c1ccc(Cl)cc1)N1N=CCC1c1ccccc1 (configuration not stated)	none (no result: KCNQ2 pot)
O=C(c1ccco1)N(CCC(c1ccccc1)c1ccco1)Cc1ccco1 (configuration not stated)	KCNQ2 inh -6.76 | Kir21 confirm 72.0% | HEK293 Tl flux inactive
Cc1c(C(=O)N/N=C/c2cccnc2)nnn1-c1nonc1N	none
O=c1c2ccccc2nc2ccc(NCc3ccco3)nn12	none
CN(Cc1ccccc1)C(=O)COC(=O)c1ccc(Cl)cc1N	none (no result: KCNQ2 pot)
COc1ccc(C(=O)Nn2c(C)nc3ccccc3c2=O)c(OC)c1	none (no result: KCNQ2 pot)
CNCC[C@H](Oc1cccc2ccccc12)c1cccs1	none (no result: KCNQ2 pot) | Kir21 confirm inactive | HEK293 Tl flux inactive
CN(C(=O)CSc1nnc(-c2ccncc2)n1Cc1ccccc1)C1CCS(=O)(=O)C1 (configuration not stated)	none
CN(C)C(CNC(=O)c1ccc(C(=O)c2ccccc2)cc1)c1ccccc1 (configuration not stated)	none (no result: KCNQ2 pot)
Cc1csc(NC(=O)CCCC(=O)c2ccccc2)n1	none
O=C1CCC(C(=O)N2CCCC(C(=O)c3ccc4c5c(cccc35)CC4)C2)=NN1 (configuration not stated)	none (no result: KCNQ2 pot)
O=C(NNc1cc(Br)c(O)c(Br)c1)c1ccccc1	none (no result: KCNQ2 pot)
CCCn1c(=O)[nH]c(=O)c2c1nc(-c1cc([N+](=O)[O-])ccc1Cl)n2CCOC	none (no result: KCNQ2 pot)
Cc1noc(C)c1CSCC(=O)Nc1ccccc1N1CCCCC1	none (no result: KCNQ2 pot) | Kir21 confirm 56% | HEK293 Tl flux 76%
COc1ccc(Nc2c3c(nc4ccccc24)CCC3)cc1	none (no result: KCNQ2 pot) | Kir21 confirm 42.0% | HEK293 Tl flux inactive
Cc1ccc(-c2nn(-c3ccccc3)cc2CSC(=N)N)cc1	none (no result: KCNQ2 pot) | Kir21 confirm inactive | HEK293 Tl flux inactive
CC(CCN1C(Nc2ccccc2)=NC[C@@H]1Cc1ccccc1)c1ccccc1 (some centres not stated)	none (no result: KCNQ2 pot) | Kir21 confirm 46% | HEK293 Tl flux 128%
CCc1ccc(-c2cc(C)no2)cc1S(=O)(=O)N1CCC(C)CC1	none (no result: KCNQ2 pot)
O=[N+]([O-])c1ccccc1NC1CCN(Cc2ccccc2)CC1	none | Kir21 confirm 33% | HEK293 Tl flux inactive
CCOc1cc(/C=C/C(=O)c2ccc(OC)c(CN3CCOCC3)c2)cc(Br)c1O	none (no result: KCNQ2 pot)
C[C@H]1CCC[C@@]2(O[C@@H](CCO)C[C@@H](O)[C@@H]2O)O1	none
CCOC(=O)/C(=C\Nc1ccccc1C(F)(F)F)Sc1ncc(C(F)(F)F)cc1Cl	none (no result: KCNQ2 pot)
O=C(CSc1ccc(F)cc1)Nc1ccc(N2CCOCC2)cc1	none
C=CCn1c(SCc2ccccc2C#N)nnc1-c1cc(Br)ccc1O	none (no result: KCNQ2 pot) | Kir21 confirm inactive | HEK293 Tl flux inactive
Cc1ccc(S(=O)(=O)NCc2cccnc2)cc1	none (no result: KCNQ2 pot)
CC(=O)Nc1ccc(C(=O)N/N=C/c2cc(Br)cc(Br)c2O)cc1	none (no result: KCNQ2 pot)
O=[N+]([O-])c1ccc(Nc2cccc(F)c2)nc1	none
Cc1cc(C)cc(OCC(=O)OCC(=O)N(C)CC(=O)Nc2ccc(F)cc2)c1	KCNQ2 pot 8.3 | Kir21 confirm inactive | HEK293 Tl flux inactive | CHO-K1 Tl ctr 18 | KCNQ1 sel pot inactive | KCNQ2 pot conf 19 | Kir2-1 sel inactive | KCNQ2 W236L pot inactive
Cc1cccn2c(=O)c3cc(S(=O)(=O)c4ccc(Br)cc4)c(=N)n(C4CCCC4)c3nc12	none | Kir21 confirm inactive | HEK293 Tl flux inactive
COCCn1c(=S)[nH]c2sc3c(c2c1=O)CCC(C)C3 (configuration not stated)	KCNQ2 pot 16 | Kir21 confirm inactive | HEK293 Tl flux inactive | CHO-K1 Tl ctr inactive | KCNQ1 sel pot 3.6 | KCNQ2 pot conf 71 | Kir2-1 sel 11 | KCNQ2 W236L pot inactive
O=C(COC(=O)C1(c2ccc(F)cc2)CCCC1)NCc1ccc2c(c1)OCO2	none (no result: KCNQ2 pot)
COc1cccc(OC)c1C(=O)Nc1ccccc1NC(=O)c1c(OC)cccc1OC	none
COCCCn1c(C)nnc1SCC(=O)Nc1cccc(C)c1	none
O=C(CN1CCC(Cc2ccccc2)CC1)Nc1ccc2c(c1)OCCO2	KCNQ2 pot 5.5 | CHO-K1 Tl ctr inactive | KCNQ1 sel pot inactive | KCNQ2 pot conf 0.3 | Kir2-1 sel inactive | KCNQ2 W236L pot inactive
C/C(=N\NC(=O)CCC(=O)Nc1ccc(C)c(C)c1)C1CC1	none
COc1ccc(/C=N/NC(=O)c2cccnc2)cc1	none (no result: KCNQ2 pot)
CC(C(=O)NCCS(=O)(=O)c1ccc(Br)cc1)S(=O)(=O)c1ccc(Cl)cc1 (configuration not stated)	none (no result: KCNQ2 pot)
CCNC(=S)N1CCNC(=O)C1CC(=O)OC (configuration not stated)	none
CCn1c(SCc2ccccc2F)nnc1-c1ccncc1	none
CN(Cc1ccc(F)cc1)C(=O)c1sccc1-c1ccccc1	none (no result: KCNQ2 pot) | Kir21 confirm 64% | HEK293 Tl flux inactive
COCCCN1C(=O)C2C(C(=O)Nc3cc(C)cc(C)c3)C3C=CC2(O3)C1C(=O)NC1CCCCC1 (configuration not stated)	none (no result: KCNQ2 pot)

Compound activity deposited in PubChem by Johns Hopkins Ion Channel Center.
